Read-out in assay [1]: Collagen I, COL1A1 (gene 1277)
Description: BSK_MyoF_CollagenI: BioMAP Diversity Plus: MyoF Assay for Collagen I Biomarker Activity (AID 2284238). As to conditions: primary human lung fibroblasts. In a few lines:
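ELISA readout of Collagen I after 24 h chemical treatment of primary human lung fibroblast cultures; gain of signal scored relative to DMSO vehicle baseline.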

Read-out in assay [2]: Collagen III, COL3A1 (gene 1281)
The experiment in a line: BSK_MyoF_CollagenIII: BioMAP Diversity Plus: MyoF Assay for Collagen III Biomarker Activity (AID 2284239). As to conditions: primary human lung fibroblasts. In outline: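 Lung fibroblast culture; 24 h compound exposure; collagen III by ELISA; gain-of-signal fit vs DMSO baseline.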

Read-out in assay [3]: Interleukin 17F (IL17F), IL17F (gene 112744)
The experiment in a line: BSK_BT_xIL17F: BioMAP Diversity Plus: BT Assay for Interleukin 17F (IL17F) Biomarker Activity (AID 2284243). As to conditions: primary human B cells with PBMC. In outline:
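Secreted IL-17F, read on LumineX xMAP beads, was taken as the endpoint. Cultures combined human B cells and peripheral blood mononuclear cells, sampled 24 hours after dosing, with DMSO serving as negative control.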

Read-out in assay [4]: Actin alpha 1 (ACTA1), ACTA1 (gene 58)
The experiment in a line: BSK_MyoF_ACTA1: BioMAP Diversity Plus: MyoF Assay for Actin alpha 1 (ACTA1) Biomarker Activity (AID 2284244). As to conditions: primary human lung fibroblasts. In outline:
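MyoF fibroblast system (human lung); a-SMA quantified via ELISA at 24 h; DMSO-normalised, gain-of-signal endpoint.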

Read-out in assay [5]: Interleukin 2 (IL2), IL2 (gene 3558)
Description: BSK_BT_xIL2: BioMAP Diversity Plus: BT Assay for Interleukin 2 (IL2) Biomarker Activity (AID 2284245). As to conditions: primary human B cells with PBMC. In a few lines: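 Co-cultures of primary human B cells and PBMC are treated with chemical and sampled at 24 h. IL-2 secretion is quantified by Luminex xMAP, with DMSO-treated wells as baseline.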

Read-out in assay [6]: Basic fibroblast growth factor (bFGF), FGF2 (gene 2247)
Description: BSK_MyoF_bFGF: BioMAP Diversity Plus: MyoF Assay for Basic fibroblast growth factor (bFGF) Biomarker Activity (AID 2284246). As to conditions: primary human lung fibroblasts. In outline:
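Fibroblasts from human lung, 24 h dosing. bFGF by ELISA; gain of signal over DMSO.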

Read-out in assay [7]: Collagen IV, COL4A1 (gene 1282)
Description: BSK_MyoF_CollagenIV: BioMAP Diversity Plus: MyoF Assay for Collagen IV Biomarker Activity (AID 2284247). As to conditions: primary human lung fibroblasts. In outline:
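Lung fibroblasts (human primary) treated with chemicals were assayed after 24 h for Collagen IV using an ELISA, with DMSO serving as negative control and baseline for a positive-direction fit.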

A short description of assay [8]: CCTE_Mundy_HCI_hNP1_Casp3_7: CCTE's Caspase-Glo 3/7 Assay in human neuroprogenitor cells for Apoptosis, Mundy Lab (AID 2284240). In outline: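 Luminescent caspase-3/7 readout, 26.5 h post-dose, in human neural progenitor cells from WA09 embryonic stem cells. Cells grew 40–44 h at 37 °C, 5% CO2 before chemical addition. Activity analysed as signal increase over DMSO baseline.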

Assay [9] in a line: CCTE_Mundy_HCI_hNP1_CellTiter: CCTE's Cell Titer-Glo 2 Assay in human neuroprogenitor cells for Viability, Mundy Lab (AID 2284241; active means hit-call score of the fitted dose curve at least 0.9, where 1 is the maximum). In a few lines: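 Viability read as luminescent ATP content (CellTiter-Glo, 30 min room temperature) twenty-four hours after dosing, relative to DMSO. Cells: WA09-derived hNP1 neuroprogenitors on poly-L-ornithine/laminin, plated 40 to 44 hours before chemical.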
Background: In ATP-based viability assays light output follows the ATP content of the culture.

Assay [10] in a line: CCTE_Mundy_HCI_Cortical_Synap_Neur_Matur_NeuronCount: CCTE's Synaptogenesis and Neurite Maturation Assay in rat cortical cells for Neuron Count, Mundy Lab (AID 2284242; active means hit-call score of the fitted dose curve at least 0.9, where 1 is the maximum). In a few lines: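 Measured at DIV 12: fluorescently labelled neurons (Hoechst nuclei, MAP2) in rat primary cortical cultures, counted by high-content imaging. AraC suppressed glia from DIV 5; DMSO served as negative control.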

Consider 28 compounds from PubChem BioAssay (EPA / NIEHS).

Values joined by “and” are separate entries in the source; they are usually repeats but may differ in a detail not shown here. Identical values can stand only once. Results filed as inconclusive are left out. A structure can be active in one record and inactive in another. Active and inactive are the calls of the source. How the source made its calls, unless noted: active means hit-call score of the fitted dose curve at least 0.9, where 1 is the maximum; inactive means score below 0.9. Peptide text beside a SMILES is read from it.

`C=CC(=O)NC(C)(C)C`: the result in [1], in assay [2], in [3], in assay [4], in assay [5] and in assay [6] was inactive. Besides, the result in assay [7] was inactive.

As to `Cc1c(O)cccc1O`, the result in [1], in assay [2], in assay [3], in assay [4], in assay [5] and in [6] was inactive. Further, the outcome in [7] was inactive.

Consider `Cc1c(C(=O)c2c[nH]n(C)c2=O)ccc(S(C)(=O)=O)c1C1=NOCC1`, for which the result in assay [8] and in [9] was inactive.

For `C=CC(=O)OCCCCCCCC(C)C`, the result in assay [1], in [2], in assay [3], in assay [4], in assay [5] and in [6] was inactive. In assay [7], the result was inactive.

On to `O=C1CCCCCCCCCCC1`, for which the outcome in assay [1], in assay [2], in assay [3], in assay [4], in assay [5] and in [6] was inactive. Further, in assay [7], the result was inactive.

The AC50 is the concentration at which the activity in the assay is half-maximal. `Oc1c(Cl)cc(Cl)c(Cl)c1Cl`: the AC50 in assay [1] was 20 µM (active); in assay [2], 16.5 µM (active); in assay [4], 29.7 µM (active); in assay [6], 20 µM (active). The outcome in [3], in assay [5] and in assay [7] was inactive.

Consider `CCNc1nc(NC(C)(C)C)nc(OC)n1`, for which the result in assay [1], in [2], in assay [3], in assay [4], in assay [5] and in assay [6] was inactive. Further, the outcome in assay [7] was inactive.

As to `CCCCC1C(=O)N(c2ccccc2)N(c2ccccc2)C1=O`, the result in assay [1], in [2], in assay [3], in assay [4], in assay [6] and in [7] was inactive.

Take `O=C(Cl)c1c(Cl)c(Cl)c(C(=O)Cl)c(Cl)c1Cl`: the outcome in [1], in assay [2], in [3], in assay [4], in [5] and in assay [6] was inactive. For the same compound, in [7], the result was inactive.

As for `COC(=O)[C@H](Cc1ccccc1)NC(=O)[C@@H](N)CC(=O)O` (H-Asp-Phe-OMe), the result in assay [8] and in assay [9] was inactive.

On to `O=C(Oc1ccccc1)c1ccccc1C(=O)Oc1ccccc1`, for which the result in [1], in assay [2], in assay [3], in assay [5], in assay [6] and in assay [7] was inactive. In [4], the concentration at half-maximal activity (AC50) was 30.2 µM (active).

With `C=CCCCCCCCCC=O`, the result in assay [1], in assay [2], in assay [3], in assay [4], in assay [5] and in [6] was inactive. Also, the result in assay [7] was inactive.

On to `CC=C(C)C(C)=O`, for which the outcome in assay [1], in [2], in assay [3], in [4], in assay [5] and in assay [6] was inactive. In addition, the result in [7] was inactive.

For the compound `CCCCNS(=O)(=O)c1ccccc1`, the call in [8], in assay [9] and in assay [10] was inactive.

On to `C=CC(=O)OCC(C)OCC(C)OCC(C)OC(=O)C=C` (configuration not stated), for which the AC50 in assay [1] was 30.4 µM (active); in [2] it was 30.9 µM (active); in [3], 7.15 µM (active); in assay [4], 30.8 µM (active); in assay [5] it was 9.17 µM (active); in assay [6], 31.1 µM (active). In addition, in [7], the AC50 was 23.5 µM (active).

Turning to `O=C1CCCCCCCCCCCN1`, the result in assay [1], in assay [2], in assay [3], in assay [4], in assay [5] and in assay [6] was inactive. Moreover, in [7], the outcome was inactive.

Take `CC(C)c1cccc(C(C)C)c1N`: the outcome in assay [1], in assay [2], in assay [3], in assay [4], in assay [5] and in assay [6] was inactive. Further, the result in assay [7] was inactive.

With `CC(C)[N+](C)(CCOC(=O)C1c2ccccc2Oc2ccccc21)C(C)C`, the result in assay [1], in assay [2], in [3], in assay [4], in assay [5] and in [6] was inactive. In [7], the result was inactive.

In the case of `C=C(C)C(=O)OCCCCCCCCCCCC`, the outcome in assay [1], in [2], in [3], in assay [4], in assay [5] and in [6] was inactive. The result in assay [7] was inactive.

As to `CCN1CN(CC)CN(CC)C1`, the result in assay [1], in assay [2], in assay [3], in [4], in assay [5] and in assay [6] was inactive. Besides, the outcome in [7] was inactive.

As to `CCCCCCCCC(CO)CCCCCC` (configuration not stated), the result in assay [1], in assay [2], in assay [3], in assay [4], in assay [5] and in [6] was inactive. The result in assay [7] was inactive.

In the case of `C[N+](C)(C)CCCNS(=O)(=O)C(F)(F)C(F)(F)C(F)(F)C(F)(F)C(F)(F)C(F)(F)C(F)(F)C(F)(F)F`, the AC50 in [1] is 48.6 µM (active) and 48.1 µM (active); in [2], 48.8 µM (active) and 50.1 µM (active); in assay [3], 22.5 µM (active) and 21.6 µM (active); in assay [4], 33.6 µM (active) and 31.3 µM (active); in assay [5], 32.6 µM (active) and 21.5 µM (active); in [6], 46.9 µM (active) and 47.2 µM (active). Besides, in assay [7], the AC50 is 48.9 µM (active). For the same compound, the outcome in [7] was inactive.

As to `CCCCCCC=O`, the outcome in assay [1], in assay [2], in assay [3], in [4], in assay [5] and in [6] was inactive. Further, the outcome in assay [7] was inactive.

In the case of `CC1=CC=C(C(C)C)CC1`, the result in assay [1], in assay [2], in assay [3], in assay [4], in assay [5] and in [6] was inactive. Also, the result in assay [7] was inactive.

Consider `CC(c1cc(C(C)(C)C)cc(C(C)(C)C)c1O)c1cc(C(C)(C)C)cc(C(C)(C)C)c1O`, for which the outcome in assay [1], in [2], in [4], in assay [6] and in assay [7] was inactive. For the same compound, the AC50 in assay [3] is 18.1 µM (active); in assay [5], 20 µM (active).

Consider `CC(Cl)COP(=O)(OCC(C)Cl)OCC(C)Cl` (configuration not stated), for which the result in [1], in [2], in assay [3], in assay [4], in assay [5] and in assay [6] was inactive. Further, the outcome in assay [7] was inactive.

Take `Cc1noc(NS(=O)(=O)c2ccc(N)cc2)c1C`: the call in assay [8] and in [9] was inactive.

In the case of `CCc1cccc(C)c1N(C(=O)CS(=O)(=O)O)C(C)COC` (configuration not stated), the result in [1], in assay [2], in assay [3], in assay [4], in assay [5] and in assay [6] was inactive. The result in assay [7] was inactive.
